FLuc counter = counter-screen for miR-21 project: firefly luciferase inhibitors or activators; AID 588342; Potency, µM (highest dose often 57.5 µM), inactives show at the top dose activity change, negative = inhibition, most hits filed as inhibitors; hit rate 6.9% among 360,000; purified FLuc, Km substrates, luminescence inhibition;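 also: plate controls were vehicle for no effect and reference inhibitor for full effect; nearly all actives have a fitted effect of over 55% in size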
Target sequence (P08659 whole entry, looked up): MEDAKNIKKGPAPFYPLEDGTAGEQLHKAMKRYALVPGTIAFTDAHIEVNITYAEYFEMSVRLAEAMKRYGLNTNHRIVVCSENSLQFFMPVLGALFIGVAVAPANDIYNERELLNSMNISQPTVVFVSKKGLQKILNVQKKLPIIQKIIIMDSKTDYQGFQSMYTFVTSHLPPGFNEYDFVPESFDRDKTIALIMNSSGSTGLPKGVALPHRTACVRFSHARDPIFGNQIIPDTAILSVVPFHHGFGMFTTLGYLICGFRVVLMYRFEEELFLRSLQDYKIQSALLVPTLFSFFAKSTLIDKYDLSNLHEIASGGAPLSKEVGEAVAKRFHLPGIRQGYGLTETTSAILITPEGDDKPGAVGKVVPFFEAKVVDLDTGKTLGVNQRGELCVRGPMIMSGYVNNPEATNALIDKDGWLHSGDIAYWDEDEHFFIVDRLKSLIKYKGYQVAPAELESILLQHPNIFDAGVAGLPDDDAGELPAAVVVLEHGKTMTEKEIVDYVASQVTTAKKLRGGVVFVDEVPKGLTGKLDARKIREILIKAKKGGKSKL
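Purified P. pyralis luciferase, 10 nM final, with Km-level 10 uM D-luciferin and 10 uM ATP in 50 mM Tris acetate pH 7.5, 10 mM Mg acetate, 0.01% Tween-20, 0.05% BSA; 6-point qHTS titration about 60 µM downward; luminescence read.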
Luc counter = counter-screen: inhibitors of Kinase-Glo firefly luciferase. Potency, µM (series often up to 38.3 µM), for inactives: at the highest dose activity change, negative = inhibition, hits mostly inhibitors. Kinase-Glo luciferase, ATP luminescence, 8 min. hit rate 0.28% among 200,000; also: % is scaled to controls: 0 for no effect and ±100 for the full control effect; nearly all actives have a fitted effect of over 60% in size
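Light output from Kinase-Glo luciferase with luciferin and 10 uM ATP in 50 mM imidazole pH 7.2, KCl, MgCl2, Tween 20, BSA; compound pin-delivered, 8-min ambient incubation, then luminescence read.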
SMN2 splice up = SMN2 splice variant enhancement; HEK293 SMN2-luciferase splicing reporter, luminescence, 30-36 h; AID 1458; hit rate 2.8% among 210,000; Potency, µM (series often up to 46.1 µM), without a hit: at the top dose activity change, positive = activation, usual class: activators; also: % of control where 0% means no effect; nearly all actives have a fitted effect of over 55% in size
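HEK293 cells carry an SMN2 minigene-luciferase reporter in which exon 7 inclusion puts luciferase in frame. Cells were seeded at 2000 cells/well, attached for 10-12 hours, then exposed to compounds for 30-36 hours at 37C before ONE-Glo luminescence.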
NPC1 prom act = NPC1 promoter activation; Potency, µM (titrated, usually from 9.22 µM), without a hit: at the highest dose activation, hits mostly activators; Huh7 NPC1 promoter luciferase reporter, 24 h; hit rate 2.4% among 320,000; also: % of control where 0% means no effect; nearly all actives have a fitted effect of over 60% in size
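In 1536-well qHTS, Huh7 cells harboring an NPC1 promoter–luciferase construct received compound for 24 h; activation was quantified by luminescence following luciferase reagent addition.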
Rab9 prom act = Rab9 promoter activation; Potency, µM (highest dose often 9.22 µM), for the others: top-dose activation, negative = inhibition, actives largely listed as activators; AID 485297; Huh7 Rab9 promoter-luciferase reporter, luminescence, 24 h; hit rate 2.8% among 320,000; also: % of control where 0% means no effect; nearly all actives have a fitted effect of over 60% in size
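Huh7 cells stably carrying Rab9 promoter–luciferase reporter, plated 1500 cells/well, compound added after 2 h and incubated 24 h at 37 °C; luciferase luminescence then read after 10 min with detection reagent.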
ELG1 genotoxic = inducers of genotoxicity in HEK293T ELG1-luciferase cells; HEK293T ELG1-luciferase reporter, luminescence, 16 h; Potency, µM (highest dose often 46 µM), without a hit: top-dose activity change, positive = activation, actives largely listed as activators; hit rate 1.3% among 330,000; also: % of control where 0% means no effect; nearly all actives have a fitted effect of over 60% in size
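Genotoxic stress is detected as increased luminescence from luciferase-tagged ELG1 in HEK293T cells, measured with ONE-Glo after a 16 hr treatment at 37 °C.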
* = called active by the depositor; ? = inconclusive; . = not tested or not shown; [ ] = remark or other dose. Compounds with a hit are over-represented: about 7.3% of the library has one in this group of screens. Calls follow the shape of the dose curve; as a rule, active = well fitted curve in the direction sought with a large enough effect; inconclusive = small, poorly fitted or top-dose-only effect, or another doubt; inactive = no such curve, though single readings can be large; an effect the other way counts as inactive or inconclusive. Potency is read from the fitted curve at half-maximal effect.

SMILES	FLuc counter	Luc counter	SMN2 splice up	NPC1 prom act	Rab9 prom act	ELG1 genotoxic
COc1ccc(-c2nn(-c3ccccc3)cc2/C=N/NC(=O)c2ccc(Br)o2)cc1	?	-2%	-22%	-4%	1%	-17%
O=C(NNC(=S)NCc1ccccc1)c1ccc2c(c1)OCO2	-5%	0%	0%	0%	1%	-4%
S=c1nc(-c2ccccc2)oc2c1CCCC2	13µM*	1%	24%	?	?	16%
CCOc1ccc(/C=N/NC(=O)Cc2cccs2)cc1	17µM*	.	.	?	?	?
COc1ccc(C=Nc2cccnc2N)cc1	11µM*	.	.	8%	12%	8%
COc1ccc(/C=C/c2nnc(NC(=O)COc3ccccc3)s2)cc1	-3%	.	.	4%	-1%	-1%
CCCCCC(=O)Nc1cccc(C2=NOC3(C2)C[C@@H](C(N)=O)N(C(=O)c2cc([N+](=O)[O-])cc([N+](=O)[O-])c2C)C3)c1 (stereo partly specified)	-17%	.	.	-5%	-4%	-1%
O=C(O)/C=C/C(=O)Nc1ccc2c(c1)C(=O)c1ccccc1C2=O	17µM*	.	.	5%	13%	9%
CCC(=O)Nc1ccc2nc(C3CC3)n(Cc3ccccc3)c(=O)c2c1	?	-16%	?	?	3.5µM*	8.2µM*
COc1ccc(C(=O)Nc2ccccc2C(N)=O)cc1	-22%[2.3 µM]	?	32µM*	3.2µM*	2µM*	?
Cc1ccc(Nc2cc(C)nc3nnnn23)cc1	-8%	-1%	17%	-2%	-3%	-3%
COc1ccccc1N/N=C/c1ccc2c(c1)OCO2	9.5µM*	-1%	-15%	10%	1%	17%
CCOc1ccc(C(=O)Nc2c3c(nn2-c2ccc(C)cc2)CS(=O)C3)cc1OCC (stereo unspecified)	7%	2%	4%	0%	-6%	6%
CCOc1ccc2nc(N3CCCC(C(=O)Nc4ccc(CC)cc4)C3)sc2c1 (stereo unspecified)	?	.	16%	.	.	.
CC(=O)c1ccc(OC(=O)c2cccs2)cc1	12µM*	-7%	10%	5%	-4%	-7%
Cc1ccccc1C(=O)NC(CC(C)C)C(=O)OCc1cc(=O)n2cc(Br)ccc2n1 (stereo unspecified)	13µM*	-3%	11µM*	4µM*	?	?
CCn1c(C)nnc1SCC(=O)Nc1ccc2c(c1)OCCO2	?	.	.	1%	22%	20%
CC1CN(C(=O)c2cccc(COc3ccccc3Cl)c2)CC(C)O1 (stereo unspecified)	15µM*	1%	11µM*	3.5µM*	?	?
N#CC1=C(SCC(=O)NC2CCCCC2)NC(=O)CC1c1ccco1 (stereo unspecified)	-6%	-5%	6%	4%	0%	-3%
COC(=O)c1cc(C(=O)c2cc(F)ccc2O)cn2c(=O)c3c(C)c(C)sc3nc12	?	.	.	-2%	-1%	-5%
Cc1ccc(S(=O)(=O)N2CCCN(C(=O)c3cc4ccccc4[nH]3)CC2)cc1	19µM*	.	.	6%	9%	5%
Cc1cc(O)cc2c1C(=O)/C(=C/c1ccco1)O2	12µM*	.	.	?	-2%[1.84 µM]	22%
CC1CC1C(=O)OCc1cc(=O)n2cc(Br)ccc2n1 (stereo unspecified)	9.5µM*	8%	13%	2.5µM*	3.5µM*	?
CCc1nc2ccccc2[nH]1	0%	-3%	0%	-1%	6%	0%
Cc1ccc(C(=O)Nc2nnc(C3CCCCC3)s2)o1	9.5µM*	-5%	11µM*	1.8µM*	4µM*	3.7µM*
SMILES	FLuc counter	Luc counter	SMN2 splice up	NPC1 prom act	Rab9 prom act	ELG1 genotoxic
Cc1cc(C(=O)N/N=C/c2cc(Cl)cc([N+](=O)[O-])c2O)n[nH]1	27µM*	.	.	-3%	-3%	-8%
Cc1ccc(S(=O)(=O)Nc2ccccc2F)cc1C(=O)N1CCCC1	1%	.	.	0%	0%	-1%
O=C(O)c1cccc(Nc2ncnc3c2cnn3-c2ccccc2)c1	2.1µM*	-4%	13µM*	1.3µM*	3.2µM*	?
COCCN1C(=O)CC(NNC(=O)c2ccc(S(=O)(=O)N3CCCC3)cc2)C1=O (stereo unspecified)	0%	1%	9%	-2%	-2%	3%
CN1c2ccccc2C(C)(C)C12CC(c1ccc(Cl)c(S(=O)(=O)N3CCCC3)c1)=NO2 (stereo unspecified)	-1%	0%	.	-3%	1%	1%
CCOCc1c(C(=O)Nc2ccc3nc(N4CCOCC4)sc3c2)oc2ccccc12	.	.	.	0%	3%	-13%
O=C(Nc1ccccc1F)C(=O)Nc1cccc2ccccc12	?	.	.	?	2.8µM*	?
CCOC(=O)c1c(NC(=O)c2ccco2)sc2c1CCCCC2	17µM*	4%	26%	9%	-7%	-1%
CCOC(=O)c1ccc(CN2C(=O)c3ccccc3S2(=O)=O)cc1	-17%	.	.	22%	24%	5%
COc1cccc2cc(C(=O)NCc3ccc(F)cc3)c(=N)oc12	8.5µM*	.	.	0%	-2%	6%
CCOC(=O)c1sc(/N=C/c2c(O)ccc3ccccc23)cc1C	19µM*	-2%	-34%	3%	2%	0%
O=C(Nc1ccc2[nH]c(=S)sc2c1)c1ccccc1	?	0%	11µM*	2.8µM*	?	?
CN=C1S/C(=C\c2ccc(Cl)cc2)C(=O)N1C	-1%	.	.	1%	-3%	10%
CN(Cc1ccsc1)C(=O)CCc1nnc(CCCc2ccccc2)o1	13µM*	-3%	.	19%	3.2µM*	?
Cc1ccc2nsnc2c1NS(=O)(=O)c1c(C)ccc2nsnc12	3%	-2%	3%	2%	-6%	0%
CC(C)(C)c1ccc(-c2nc(C#N)c(NCc3cccnc3)o2)cc1	11µM*	3%	-18%	10%	?	?
O=[N+]([O-])c1cccc(CN2CCN(Cc3ccco3)CC2)c1	-3%	.	.	2%	-2%	0%
COC1=C(c2ccccc2)C(=O)c2ccccc2C1=O	-15%	-2%	-19%	-1%	13%	-8%
O=C(O)c1cnn(-c2nc(-c3ccc(F)cc3)cs2)c1C(F)(F)F	21µM*	1%	27%	28%	?	14%
CC(C)Cc1nc2oc3c(=O)[nH]cnc3c2c2c1CCC2	1%	10%	-10%	-2%	13%	-4%
COc1cc(/C=C2/C(=N)N3C(c4ccccc4)=CSC3=NC2=O)ccc1OCC(=O)O	27µM*	.	.	9%	1%	-4%
Cc1ccc(OCC(=O)OCc2nc3scc(-c4ccccc4)c3c(=O)[nH]2)cc1C	0%	.	.	-2%	4%	4%
